TWEAK Fn14 block = blocks TWEAK-Fn14 interaction in a reporter cell assay; TWEAK-stimulated Fn14 reporter cells, luciferase luminescence, 8 h; inhibition, % at 10 µM; 360,000 compounds, 2% hits; in the data active = inhibition above about 50%
LGR2 inh = Drosophila LGR2 receptor signaling inhibition | 380,000 compounds, 0.35% hits | inhibition, % at 9.99 µM | HEK293 LGR2, CRE-luciferase, bursicon-stimulated, 4 h;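 active = drop in luminescence signal, shown as inhibition above about 50% in the replicate tests, limit read from the data, passing the limit was not always enough; inconclusive = probably only some replicates passing the limit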;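 note: agonist challenge used bursicon conditioned medium at about half maximal strength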
PAX8 inh HTS = lowers PAX8-driven luciferase in RMG-I cells; RMG-I TPO-luciferase reporter, SteadyGlo, 24 h; 360,000 compounds, 1.2% hits; inhibition, % at 12.6 µM;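 active = mean replicate inhibition at least 60% with every replicate also reaching 60%; inconclusive = only one of the two criteria is met; inactive = mean below 60% and not all replicates reaching 60%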;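 note: luciferase light reporting Pax8 driven TPO promoter activity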
EWS-Fli block = blocks EWS/Fli oncoprotein-driven transcription | A673 NR0B1-luciferase reporter, viability-normalised | inhibition, % at 12.6 µM | 350,000 compounds, 0.67% hits;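 active = mean inhibition of at least 50% after viability correction, with every replicate also passing that limit; inconclusive = mean reaches 50% but only one of two replicates passes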;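 note: firefly luciferase signal divided by Alamar Blue viability fluorescence both relative to DMSO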
LMP1 NFkB inh = reduces LMP1-driven NF-kappaB luciferase signal | LMP1-induced NF-kappaB luciferase reporter cells, luminescence | inhibition, % at 12.5 µM | 350,000 compounds, 0.69% hits | AID 504558; in the data active = inhibition above about 41%; inconclusive = no clear call, values can overlap the other calls
TROY NFkB inh = blocks TROY-dependent signaling in reporter cells | inhibition, % at 10 µM | 360,000 compounds, 0.98% hits | AID 1347056 | Q293 LMP1-TROYcd NF-kB luciferase reporter, 4 h;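 active = compounds whose plate-normalised and pattern-corrected inhibition of the luciferase reporter signal at the single screening dose is 50% or more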
Hits are given with their value; - = inactive; ? = inconclusive; . = no result given; ! = not confirmed by another sample. An excerpt weighted towards active compounds, which were near 3.2% of everything screened.

SMILES | TWEAK Fn14 block | LGR2 inh | PAX8 inh HTS | EWS-Fli block | LMP1 NFkB inh | TROY NFkB inh
O=C(NCc1ccc(F)cc1)c1cccc2c1C(=O)c1ccc(N3CCC(Cc4ccccc4)CC3)cc1S2(=O)=O | - | - | - | - | - | -
CCCCOc1cccc(C(=O)Nc2ccc(NC(=O)c3cccs3)cc2)c1 | - | - | - | 53 | - | -
CCC(=O)N[C@@H]1C=C[C@@H](CC(=O)NCC2CC2)O[C@@H]1CO | . | - | . | - | . | .
C[C@H]1CN([C@@H](C)CO)C(=O)Cc2cc(NC(=O)Nc3ccc(C(F)(F)F)cc3)ccc2O[C@@H]1CN(C)S(=O)(=O)c1ccc(F)cc1 | . | - | - | - | . | .
CCCC#Cc1ccc([C@H]2[C@@H](C#N)N(C(=O)C3CCCCC3)[C@H]2CO)cc1 | . | - | 78.8 | - | . | .
COc1ccc(C(=O)Oc2ccc(F)cc2C(=O)/C=C/c2ccc(OC)c(OC)c2)cc1 | - | - | - | . | - | -
CNC[C@@H]1Oc2ccc(NC(=O)NC(C)C)cc2CC(=O)N([C@@H](C)CO)C[C@@H]1C | . | - | 92 | - | . | .
CC(C)C1C(=O)N(Cc2cn(CCC3OCCCO3)nn2)CCS(=O)(=O)N1Cc1ccc(-c2ccc(Cl)nc2)cc1 (stereo not given) | - | - | 74 | - | - | -
CCN(Cc1ccccc1)C(=O)c1cc(S(=O)(=O)N2CCOCC2)ccc1N1CCCC1 | - | - | - | - | - | -
COc1ccc(C(=O)C[n+]2cc(-c3ccc(OC)cc3)n3c2CCCC3)cc1 | - | - | 72! | - | - | -
CC(C)(C)c1ccc(Nc2n[nH]c3ccccc23)cc1 | 53 | - | - | - | . | 53
C[C@H](CO)N1C[C@H](C)[C@@H](CN(C)C(=O)Cc2ccncc2)Oc2cc(C#CC3(O)CCCC3)ccc2S1(=O)=O | . | - | - | - | . | .
CS(=O)(=O)c1ncc(Cl)c(C(=O)Nc2ccc(OC(F)F)cc2)n1 | 70 | - | . | . | ? | 57
Cc1c(C(=O)Nc2ccc3c(c2)OCCO3)sc2ncnc(N3CCCCC3C)c12 (stereo not given) | 53 | - | - | . | . | -
Cc1ccc(N=Nc2ccc(O)c3ncccc23)cc1C | - | - | - | - | - | -
CN(C)CC#Cc1ccc([C@@H]2[C@@H](CO)N3C(=O)CN(C(=O)Cc4ccccc4)C[C@H]23)cc1 | . | - | - | - | . | .
O=C(c1cccc(F)c1)N1CC[C@@H]2[C@H]1c1cc(C#Cc3ccc(F)cc3)ccc1N[C@@H]2CO | . | - | - | - | . | .
CC(Sc1cnc2ccccc2n1)C(=O)O (stereo not given) | - | . | - | . | - | -
O=C(O)c1cccc(N/N=C/c2cccc3ccccc23)c1 | - | - | - | - | 48 | -
CCOC(=O)c1ccc(NC(=O)O[C@H]2[C@H](OC(=O)Nc3ccc4c(c3)OCO4)[C@@H](OC(=O)Nc3ccc4c(c3)OCO4)[C@@H](OC)O[C@@H]2CO)cc1 | . | . | - | - | . | .
C/C=C/c1ccc2c(c1)O[C@H](CN(C)C(=O)C1CC1)[C@@H](C)CN([C@@H](C)CO)S2(=O)=O | . | - | . | - | . | .
COc1ccc(S(=O)(=O)Nc2ccc3c(c2)CC(=O)N([C@H](C)CO)C[C@H](C)[C@@H](CN(C)S(C)(=O)=O)O3)cc1 | . | - | - | - | . | .
Cc1cc(C(=O)COC(=O)CNC(=O)c2ccco2)c(C)n1Cc1ccco1 | - | - | - | . | - | -
COc1ccc(S(=O)(=O)N(C)C[C@@H]2OCCCC[C@H](C)Oc3ccc(NC(=O)Nc4ccc(C(F)(F)F)cc4)cc3C(=O)N([C@H](C)CO)C[C@H]2C)cc1 | - | - | 79! | - | - | -
COc1c(Br)cc([N+](=O)[O-])c(OC)c1C(=O)NC(=O)Nc1cc(Cl)cc(Cl)c1 | - | . | - | - | - | 52
SMILES | TWEAK Fn14 block | LGR2 inh | PAX8 inh HTS | EWS-Fli block | LMP1 NFkB inh | TROY NFkB inh
CCOC(=O)c1[nH]c2ccccc2c1NC(=O)NC(C)C | - | - | - | - | - | -
Cc1ccc(CCNC(=O)c2ccc(NC3=NC4CS(=O)(=O)CC4S3)cc2)cc1 (stereo not given) | - | - | - | - | - | -
O=[N+]([O-])c1ccc2c(c1)oc1ccccc12 | - | . | - | . | - | -
C[C@H]1CN([C@@H](C)CO)C(=O)c2cc(C#CC(C)(C)O)cnc2O[C@@H]1CN(C)C(=O)CC1CC1 | . | - | . | - | . | .
C[C@@H]1CN([C@H](C)CO)C(=O)Cc2cc(NC(=O)CCCCCC(=O)Nc3ccccc3N)ccc2O[C@@H]1CN(C)S(=O)(=O)c1ccc(Cl)cc1 | . | - | - | - | . | .
COCCn1c(C)cc(C(=O)COC(=O)c2ccc[nH]c2=O)c1C | 71 | - | - | . | - | 59
CCN(C(=O)CSc1nnc(Nc2cccc(C)c2C)s1)C1CCS(=O)(=O)C1 (stereo not given) | - | . | - | - | 47.5 | -
Cc1cccc(C(=O)NCC(=O)OCC(=O)c2cc(C)n(CC3CCCO3)c2C)c1 (stereo not given) | 59 | - | - | - | - | 80
Cn1c(N)c(C(=O)COC(=O)c2ccccc2C(=O)c2ccccc2)c(=O)n(C)c1=O | - | - | - | - | - | -
COc1ccc(N2C(=S)N(C(=O)c3ccccc3)C(=Nc3ccccc3)C2=Nc2ccccc2)cc1 | 75 | . | . | . | - | -
C[C@@H]1CN([C@@H](C)CO)C(=O)c2cc(NC(=O)Cn3cnnn3)ccc2O[C@H]1CN(C)Cc1ccc(Cl)c(Cl)c1 | . | - | - | 62.9 | . | .
C[C@@H]1CCCCO[C@H](CN(C)Cc2ccccc2)[C@H](C)CN([C@H](C)CO)C(=O)c2cc(NC(=O)Nc3ccc(C(F)(F)F)cc3)ccc2O1 | . | - | 107 | - | . | .
CC(=O)c1c(NCc2ccccc2)nc(=O)n(-c2ccccc2)c1C | - | . | . | . | - | -
Cc1ccccc1N(CC(=O)NCc1ccc2c(c1)OCO2)C(=O)CCC(=O)Nc1ccccn1 | - | . | . | . | - | -
COc1ccc(S(=O)(=O)N(C)C[C@@H]2OCCCC[C@H](C)Oc3ccc(NC(=O)Nc4ccc(F)cc4)cc3C(=O)N([C@H](C)CO)C[C@H]2C)cc1 | . | - | 67 | - | . | .
CS(=O)(=O)N1CC(=O)N2[C@H](C1)[C@@H](c1ccc(Br)cc1)[C@@H]2CO | . | - | - | - | . | .
CCC(=NCCc1c(C)[nH]c2ccc(OC(F)(F)F)cc12)C1=C(O)CC(c2ccccc2)CC1=O (stereo not given) | - | - | - | 51 | - | -
Cc1ccc2nc(-c3ccc4c(c3)OCCO4)cn2c1 | 101.2 | 91.3 | 86.9 | - | 85.4 | 78.0
O=C(NCC(c1ccco1)N1CCCC1)c1ccccc1F (stereo not given) | 53 | - | . | . | - | 57
C[C@H]1CCCCO[C@H](CN(C)C(=O)Nc2ccc(C(F)(F)F)cc2)[C@@H](C)CN([C@@H](C)CO)C(=O)c2cc(NC(=O)Nc3ccc(F)cc3)ccc2O1 | . | - | 84.3 | - | . | .
O=C(NC1CCCCC1)N1CC(=O)N2[C@H](CO)[C@H](c3ccc(-c4cccnc4)cc3)[C@H]2C1 | . | - | - | - | . | .
CC(C)(C)OC(=O)NCc1ccc(CNC(=O)c2[nH]cnc2C(=O)Nc2ccccc2F)cc1 | 54 | ? | - | - | - | -
C[C@H](CO)N1C[C@H](C)[C@@H](CN(C)C(=O)Nc2ccc3c(c2)OCO3)Oc2ccc(NC(=O)C3CC3)cc2C1=O | . | - | - | - | . | .
COc1ccc(C(=O)Nc2ccc3c(c2)OCCO3)cc1 | 50.2 | . | . | . | - | -
Cc1nnsc1NC(=O)OCc1ccc(C(C)(C)C)cc1 | 56 | - | . | . | - | .
SMILES | TWEAK Fn14 block | LGR2 inh | PAX8 inh HTS | EWS-Fli block | LMP1 NFkB inh | TROY NFkB inh
Nc1nonc1-c1nc2ccccc2n1Cc1ccc(F)cc1Cl | - | . | - | . | - | 54
C[C@H]1CCCCO[C@@H](CN(C)C(=O)Nc2cccc3ccccc23)[C@@H](C)CN([C@@H](C)CO)C(=O)c2cc(NS(C)(=O)=O)ccc2O1 | . | - | - | - | . | .
COc1ccc(C(=O)/C=C/Sc2nc3ccccc3o2)cc1 | 61.3 | - | - | 54.7 | - | -
Cc1ccccc1S(=O)(=O)N1C[C@@H](O)COC[C@@H]2O[C@H](CC(=O)N3CCCCC3)CC[C@H]21 | . | - | - | - | . | .
CCc1nc2ccccc2c(C(=O)OCC(=O)Nc2cccc(S(=O)(=O)N3CCOCC3)c2)c1C | 97 | . | . | . | - | 68
O=C(Nc1ccc(-c2nc3ccccc3o2)cc1)C1CCCO1 (stereo not given) | - | . | . | . | - | -
Cc1cccc(-c2ccc([C@@H]3[C@@H](CO)N4C(=O)CN(S(=O)(=O)c5cccc(F)c5)C[C@@H]34)cc2)c1 | . | - | - | - | . | .
C[C@H](CO)N1C[C@H](C)[C@@H](CN(C)Cc2ccc(C(=O)Nc3ccccc3N)cc2)Oc2ccc(NC(=O)Nc3ccc(C(F)(F)F)cc3)cc2C1=O | . | - | . | - | . | .
O=C(N/N=C(/CC(=O)c1cccs1)C(F)(F)F)c1ccc(O)cc1 | - | - | . | . | 49 | -
